M1 antag = blocks human M1 muscarinic receptor; P11229; CHO-K1 hM1, Fluo-8 calcium fluorescence, ACh EC80 antagonist; inhibition, % at 3 µM; 360,000 tested, 1.3% active; AID 588852;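 active means percent inhibition above its own plate's cutoff, namely the mean of that plate's compound wells plus 3 SD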;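 further: peak over basal fluorescence ratio during 140 s after agonist addition; 0% = ACh EC80 plus DMSO and 100% = DMSO alone without agonist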
CHRM1 agonist = agonists of human M1 muscarinic receptor | P11229 | CHO-K1 hM1, Fluo-8 calcium fluorescence, agonist mode; 0% DMSO, 100% acetylcholine EC100 | AID 588814 | 360,000 tested, 0.33% active | activation, % at 3 µM;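 active means activation above the run's mean compound activation plus 3 SD, cut at about 16% in these data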;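 further: peak over basal fluorescence ratio within a 140 s kinetic read after compound addition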
SKN-1 inh = blocks SKN-1 activity in C. elegans. 360,000 tested, 0.49% active. inhibition, % at 21.8 µM. AID 624304. C. elegans VP596 Pgst-4::GFP/RFP ratio, acrylamide-induced, 24 h;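 active means interference check ratio from 0.5 to 1.5 plus GFP to RFP signal ratio inhibition reaching or exceeding a fixed threshold, cut at about 30% in these data, passing the limit was not always enough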
M1 PAM = positive allosteric modulators of human M1 muscarinic receptor. CHO-K1 hM1, Fluo-8 calcium fluorescence, ACh EC20; 0% = ACh EC20, 100% = maximal ACh. AID 588819. activation, % at 3 µM. P11229. 360,000 tested, 0.088% active; in the data active means activation above about 19%, passing the limit was not always enough
Myeloid diff MLP = myeloid differentiation induction. ER-HoxA9 myeloid progenitors, lysozyme-GFP differentiation, flow cytometry. 360,000 tested, 1% active. AID 624256. calls only at 10 µM;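 active means normalized GFP-positive differentiation at or above the plate's own cutoff, the solvent-only control mean plus 3 SD; inconclusive means no clear call, values can overlap the other calls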;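 further: cells exposed to compound for four days before flow analysis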
ATG4B inh = inhibitors of human ATG4B cysteine protease | 340,000 tested, 0.51% active | AID 504462 | Q9Y4P1 | inhibition, % at 8.33 µM | ATG4B cleavage of LC3-PLA2, NBD-HPC fluorescence, 1 h; in the data active means inhibition above about 40%
Target sequence (Q9Y4P1 whole entry, looked up): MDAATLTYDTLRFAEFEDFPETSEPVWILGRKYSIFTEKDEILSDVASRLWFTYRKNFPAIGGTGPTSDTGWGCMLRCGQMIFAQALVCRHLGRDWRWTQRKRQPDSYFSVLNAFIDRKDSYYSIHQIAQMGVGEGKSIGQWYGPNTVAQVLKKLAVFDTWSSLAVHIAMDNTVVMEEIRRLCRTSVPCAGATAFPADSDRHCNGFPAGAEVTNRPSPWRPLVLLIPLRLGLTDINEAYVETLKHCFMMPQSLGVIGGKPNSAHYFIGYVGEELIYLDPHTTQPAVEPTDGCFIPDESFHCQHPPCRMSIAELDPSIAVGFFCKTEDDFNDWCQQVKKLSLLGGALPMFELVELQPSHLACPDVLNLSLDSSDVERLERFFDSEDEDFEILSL
Starred values were filed as active, the others as inactive; i = inactive; ? = inconclusive; . = no result shown; + = active, no number. Sampled rows, rich in hits. Any-hit rate of the full collection: about 3.5%.

SMILES | M1 antag | CHRM1 agonist | SKN-1 inh | M1 PAM | Myeloid diff MLP | ATG4B inh
N#CCCOC1(C#CCN2CCCC2)CCCCC1 | 9.3 | -6.0 | -17.7 | -4.7 | i | 1.9
Cc1cc(OCCOCCN(C)CCO)cc(C)c1Cl | -16.9 | -3.2 | -4.3 | 9.4 | i | 7.2
CCN1C(=O)/C(=C2\C=Cc3cc(C)ccc3N2CC)OC1=S | 2.3 | -3.9 | 35.0* | 3.0 | i | 2.6
COc1cccc(CN2CCN(CC(=O)NCCc3ccccc3)CC2)c1 | -16.5 | -7.3 | 21.4 | 12.4 | i | -1.8
Cc1cc(NC(=O)CSc2c[nH]c3ccccc23)no1 | -9.8 | -2.3 | 4.7 | 9.2 | i | 0.7
C/C(=N\NC(=O)c1cc(C)nc2ccccc12)c1ccc([N+](=O)[O-])cc1 | 4.6 | -6.6 | 10.2 | -6.9 | i | -14.8
N/C(=N\OC(=O)CCC(=O)O)c1ncc(C(F)(F)F)cc1Cl | -0.1 | -6.1 | -3.0 | -1.7 | + | -9.8
N#CCC(=O)Nc1ccc(C(=O)OCc2ccccc2Oc2ccccc2)cc1 | 2.6 | -0.6 | 9.2 | 2.7 | + | -21.3
O=C(Cc1ccccc1[N+](=O)[O-])NCCC1=CCCCC1 | -12.9 | 1.4 | -3.8 | 14.5 | + | -5.3
O=C(c1cccs1)N1CCN(C23CC4CC(CC(C4)C2)C3)CC1 | 72.0* | -5.9 | -1.9 | -23.1 | i | -7.7
COc1cc(/C=C(/C#N)C(=O)Nc2cc(C(F)(F)F)ccc2Cl)ccc1OCC(=O)Nc1cccc(C(F)(F)F)c1 | 13.9 | -1.6 | -2.7 | -8.1 | i | -1.2
Cn1c(CN2CCN(c3cccc(Cl)c3)CC2)nc2ccccc21 | 26.1* | -6.5 | -10.4 | -14.8 | i | -1.0
O=[N+]([O-])c1cccc(COc2ccc(CN3CCCC3)cc2)c1 | 58.7* | -8.1 | -5.3 | -30.5 | i | 7.4
O=C(c1ccccc1)c1cnc[nH]1 | -14.0 | 0.9 | 8.2 | 16.5 | i | 3.0
CC[C@]12c3[nH]c4cc(CCC(=O)N(C)C)ccc4c3CCN1C(=O)[C@@H](CC(=O)NC/C=C(\C)CCC=C(C)C)C[C@@H]2C(=O)N1CCN(C(=O)c2ccco2)CC1 | 0.1 | -11.1 | 0.2 | -6.2 | i | .
C=CCn1c(C)c(/C=C/c2cc[n+](C)cc2)c2ccccc21 | -11.1 | -4.0 | -5.0 | 1.1 | + | -0.2
COc1ccc(-c2nnc(SCC(=O)N(C)C3CCS(=O)(=O)C3)n2C(C)C)cc1 (stereo not given) | -10.1 | 0.2 | 4.9 | 7.1 | i | -2.2
CCCCCc1ccc(OCCOCCn2c[n+](C)c3ccccc32)c(CCCCC)c1 | 79.3* | 3.0 | -1.4 | -30.5 | i | 16.8
O=c1oc2ccccc2c(Nc2cc3ccccc3cc2O)c1[N+](=O)[O-] | 3.9 | 0.6 | -0.5 | -1.0 | . | 19.4
Cc1cnc(C(=O)OCC(=O)N2c3ccccc3NC(=O)C2(C)C)cn1 | -9.6 | -3.3 | 1.3 | 6.8 | i | -8.7
COc1cc(/C=C2\SC(=S)N(NC(=O)c3ccccc3O)C2=O)ccc1O | 14.4 | 20.3* | 14.4 | -4.9 | i | 5.5
CCOC(=O)c1cc(NC(=O)CN2CCCC2)cc(C(=O)OCC)c1 | -16.4 | -0.4 | 33.0 | 25.5 | i | -6.3
O=[N+]([O-])c1ccc(N2CCN(Cc3ccccc3)CC2)c2c1no[n+]2[O-] | 34.8* | 1.1 | 3.6 | -25.4 | . | .
Cc1ccc(C)c(NC(=O)C2CCN(S(=O)(=O)c3ccc4c(c3)NC(=O)CO4)CC2)c1 | 36.5* | -4.0 | 9.6 | -3.0 | i | -4.5
COCCn1nnnc1C(c1cccc(OC)c1OC)N1CCN(C2CCCCC2)CC1 (stereo not given) | -80.6 | -1.6 | -55.0 | 24.1* | i | 16.7
SMILES | M1 antag | CHRM1 agonist | SKN-1 inh | M1 PAM | Myeloid diff MLP | ATG4B inh
N#Cc1cccc(C(=O)Nc2cccc(S(=O)(=O)N3CCCC3)c2)c1 | 38.0* | -5.6 | 11.2 | -21.1 | . | -1.7
COC(=O)c1[nH]c2c(c1C)C(=O)CC(c1cc(OC)ccc1OC)C2 (stereo not given) | -6.0 | -0.6 | 16.1 | -2.1 | + | 2.6
COc1ccccc1CNC(=O)c1cccc(S(=O)(=O)N2CCCC2)c1 | 2.3 | -6.3 | 0.4 | 0.7 | i | -11.5
CCOc1ccc(NC(=S)NC(=O)/C=C/c2ccc(Br)cc2)c([N+](=O)[O-])c1 | 37.5* | -3.1 | 1.6 | -5.5 | i | -3.9
CC1CCCN(CCCOc2ccc(Br)cc2Cl)C1 (stereo not given) | 28.2 | -6.2 | -15.5 | -17.6 | i | 1.7
CN1CCN(c2sc(S(C)(=O)=O)nc2S(=O)(=O)c2ccc(Cl)cc2)CC1 | -2.1 | -13.4 | 17.4 | -4.8 | i | -6.6
CC1CN(C(=O)c2ccccc2OCc2ccc(Cl)cc2Cl)CC(C)O1 (stereo not given) | 7.0 | -8.6 | 11.6 | -13.3 | i | 2.4
CN(c1ccccc1C(=O)Nc1ccc(S(=O)(=O)N2CCOCC2)cc1)S(=O)(=O)c1ccccc1 | 42.7* | -11.0 | 7.8 | -26.8 | i | -8.2
CC(=O)Oc1ccc2c(c1)Oc1cc(OC(C)=O)ccc1C21OC(=O)c2ccccc21 | 102.5* | 973.8* | 52.4 | -29.1 | + | i
CCOC(=O)c1ccccc1NC(=O)Cc1ccccc1OC | -7.1 | -6.9 | 50.3* | 2.0 | i | -8.1
COc1cc(C(=O)NC(=S)Nc2nccs2)cc(OC)c1OC | -2.4 | -6.3 | 8.0 | 0.6 | i | 4.4
CCN1CCN(c2c(Cl)cccc2NC(=O)c2ccc([N+](=O)[O-])o2)CC1 | 43.3* | -7.1 | 7.2 | -21.8 | i | .
CC(=O)Nc1ccc(NC(=O)COC(=O)c2cc(S(=O)(=O)N3CCCC3)ccc2O)cc1 | 30.4* | -1.2 | 7.5 | -14.5 | i | -3.9
O=S(=O)(c1ccc2c(c1)CCN2)N1CCOCC1 | -10.9 | -1.8 | -6.2 | 6.2 | i | -2.2
Cc1cccc(-n2cc(-c3ccccc3)c3c(N4CCOCC4)ncnc32)c1 | 37.9* | -4.7 | 11.7 | -15.8 | i | -11.6
CC(CCc1ccc(O)cc1)NCCC(c1ccccc1)c1ccccc1 (stereo not given) | 45.3* | -5.5 | -0.1 | -26.0 | i | 5.9
O=C(Nc1cccc(S(=O)(=O)N2CCOCC2)c1)c1cc(S(=O)(=O)N2CCOCC2)c(Cl)cc1Cl | 35.8* | -0.8 | 9.7 | -12.1 | i | -0.5
COc1ccc(NC(=O)c2ccc(COc3ccccc3OC)o2)cc1OC | -22.1 | -2.3 | 0.8 | -0.8 | i | -9.3
C/C=C(\C)C(=O)OC1[C@H](OC(C)=O)C2(CO)C(CC1(C)C)C1=CCC3C4(C)CCC(O[C@@H]5O[C@H](C(=O)O)[C@@H](O[C@@H]6O[C@H](CO)[C@@H](O)[C@H](O)[C@H]6O)[C@H](O)[C@H]5O[C@H]5O[C@H](CO)[C@@H](O)[C@H](O)[C@H]5O)[C@](C)(CO)C4CCC3(C)[C@]1(C)C[C@H]2O (stereo not given in full) | 104.2* | 92.8* | 7.5 | -36.5 | i | -27.3
CN1CCCN(Cc2ccccc2C(F)(F)F)CC1 | 29.1* | -6.6 | -3.5 | -25.2 | i | 1.4
CCOC(=O)Nc1ccc2c(c1)N(C(=O)CCN1CCN(CCO)CC1)c1ccccc1S2 | -13.3 | -4.1 | -16.9 | 12.6 | i | -5.0
COC(C(=O)Nc1ccc(F)c(F)c1)c1ccccc1 (stereo not given) | 0.6 | -5.3 | 4.1 | 4.3 | i | -8.6
CCN1CCc2c(sc(NC(=O)Nc3ccc(Cl)c(Cl)c3)c2C(N)=O)C1 | 63.3* | 113.5* | 0.0 | -19.4 | + | 20.8
CN1CCC(CC(C(=O)N2CCCC2)(c2ccccc2)c2ccccc2)C1 (stereo not given) | 60.5* | -8.2 | -8.8 | -26.7 | i | 9.6

Screening data from PubChem BioAssay.
